Measured values from PubChem BioAssay (Tox21).
Results filed as inconclusive are left out. Unmarked numbers belong to inactive results. The call rests on the fitted dose curve; in most records, active means well fitted cell-killing curve with a large enough effect in the repeat runs; inconclusive means weak or mixed curves, or effect the other way; inactive means flat fitted curve, though single readings scatter.

Experiment: qHTS assay to identify small molecule agonists of the constitutive androstane receptor (CAR) signaling pathway - cell viability counter screen (AID 1224836); further: nearly all actives have a fitted effect of over 45% in size
Settings: HepG2-CYP2B6-hCAR viability, CellTiter-Fluor, 23 h, PK11195 added to every well; series mostly up to 92.4 µM; viability change, negative = cytotoxic: at the top concentration
Description: U.S. Tox21 Program National Center for Advancing Translational Sciences [NCATS] NIH Chemical Genomics Center [NCGC] U.S. Environmental Protection Agency [EPA] National Institutes of Environmental Health Sciences [NIEHS] National Toxicology Program [NTP] U.S. Food and Drug Administration [FDA] Tox21 Assay Overview: The constitutive androstane receptor (CAR) is a nuclear receptor which regulates multiple drug metabolizing enzymes (DMEs) and transporters. Activating CAR will generally increase the transcription and subsequent translation of CYP2B6 and CYP3A4. These two DMEs represent about 50% of the drug metabolizing potential in the body. […] Recently, there have also been studies performed indicating CARs role in energy metabolism and cancer therapy. Therefore, inducing CARs activity could have a potential effect on diabetes and cancer. Identifying environmental toxins and compounds which modulate CAR, through the use of the Tox21 10K compound collection, will be an important step in determining the toxicity and potential therapeutic effects these factors will have on the human body. To differentiate true CAR agonists from cytotoxic substances, the assay is multiplexed with a cell viability assay.
Tox21 Assay Protocol Summary: A double-stable (hCAR and CYP2B6-2.2kb) transfected cell line, derived from human hepatoma (HepG2) cells, was utilized for the duration of the quantitative high-throughput screens. The HepG2-CYP2B6-hCAR cells were dispensed at 2500 cells/4 uL/well in 1536-well white solid bottom plates using a Multidrop Combi. After the assay plates were incubated at 37 C/5% CO2 for 4 hrs, 23 nL of compounds at 15 concentrations (from 5-48 columns) or positive control (from 1 to 4 columns) were transferred to the assay plates using a Pintool station. One uL of PK11195 (final concentration = 0.75 uM) was added, using a Flying Reagent Dispenser, inside each well. After a 23 hr incubation period at 37 C/5% CO2, 1 uL of CellTiter-Fluor reagent was added into each well of the assay plates using a Flying Reagent Dispenser. The fluorescence intensity in the plates was then measured using a ViewLux plate reader.
On the % scale 0 is the no-effect control and ±100 the full control effect.

SMILES	viability change, negative = cytotoxic
C=C[Si](C)(C)O[Si](C)(C)C=C	2.39%
CCS(=O)(=O)CCn1c([N+](=O)[O-])cnc1C	3.47% [at 42.5 µM]
NC(Cc1c[nH]c2ccccc12)C(=O)O (stereo not given)	-0.575% [at 42.5 µM]
O=C1NC2NC(=O)NC2N1 (stereo not given)	-2.99%
O=CN1CCOCC1	-0.849%
Nc1ccc(/C=C/c2ccc(N)cc2S(=O)(=O)O)c(S(=O)(=O)O)c1	6.71% [at 0.349 µM]
CC(=O)OCCCc1ccccc1	2.86%
CC(C)C(=O)c1ccccc1	2.77%
C=CCOCC(CO)(COCC=C)COCC=C	1.62% [at 42.5 µM]
NS(=O)(=O)c1ccccc1OC(F)(F)F	3.52%
O=S(=O)(O)SSS(=O)(=O)O	0.249%
C[Si]1(C)N[Si](C)(C)N[Si](C)(C)N1	-3.44%
Nc1ccnc(=O)[nH]1	0.255%
Oc1ccccc1Cc1ccccc1O	1.15%
O=C(/C=C/c1ccccc1)NCCO	-14.8% [at 42.5 µM]
O=C1c2ccccc2-c2ccccc21	6.44%
NS(=O)(=O)c1cc2c(cc1Cl)NC(C(Cl)Cl)NS2(=O)=O (stereo not given)	1.98% [at 42.5 µM]
CCCCCC1CCCC(=O)O1 (stereo not given)	-0.839%
O=P(O)(O)OCC(O)CO (stereo not given)	2.7% [at 42.5 µM]
Cc1ncc([N+](=O)[O-])n1CC(O)CCl (stereo not given)	8.95% [at 42.5 µM]

SMILES	viability change, negative = cytotoxic
CC(=O)c1ccc2c(c1)CCCC2	-4.66%
O=C(O)Cc1cccc(-c2cc(CCCCCCc3ccc(O[C@H]4O[C@H](CO)[C@@H](O)[C@H](O)[C@@H]4O)c(-c4cccc(CC(=O)O)c4)c3)ccc2O[C@H]2O[C@H](CO)[C@@H](O)[C@H](O)[C@@H]2O)c1	5.82% [at 0.349 µM]
CCNC(=O)NCCCOc1cccc(CN2CCCCC2)c1	-13.9% [at 42.5 µM]
CCCCC(=O)N(C)C	0.862%
C=C(C)C(=O)OCCCCCCOC(=O)C(=C)C	-4.18%
NC(=O)C1(N2CCCCC2)CCN(CCCC(=O)c2ccc(F)cc2)CC1	0.206% [at 42.5 µM]
O=c1cc(O)c(Cl)c[nH]1	-1.67% [at 42.5 µM]
SCCSCCS	-1.22%
CO/N=C(/C(=O)N[C@@H]1C(=O)N2C(C(=O)O)=C(Cn3nnc(C)n3)CS[C@H]12)c1csc(N)n1	4.26% [at 42.5 µM]
CC(C)COC(=O)/C=C/c1ccccc1	5.69%
CCCCCCCCCOCC1CO1 (stereo not given)	12.1%
COC(/C=C(\C)CCC=C(C)C)OC	-11.3%
NS(=O)(=O)c1ccc(Cl)c(S(N)(=O)=O)c1	7% [at 42.5 µM]
CCCO	6.28%
C[C@H](CCC(=O)NCC(=O)O)[C@H]1CC[C@H]2[C@@H]3[C@H](O)C[C@@H]4C[C@H](O)CC[C@]4(C)[C@H]3C[C@H](O)[C@]12C	3.87%
CO[Si](CCCS)(OC)OC	7.78%
FC(F)(F)c1ccc(Cl)cc1Cl	-18.7%
CCC1Nc2cc(Cl)c(S(N)(=O)=O)cc2S(=O)(=O)N1 (stereo not given)	-6.11% [at 42.5 µM]
NCCc1ccn[nH]1	4.83% [at 42.5 µM]
CC1(N)CCC(C(C)(C)N)CC1 (stereo not given)	-7.29%
